Test results published in PubChem BioAssay (NCI).
This is part of a sample that, as a whole, favours compounds with a hit. Of some 83,000 tested, about 20% had one in any assay.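 How to read the values: 0–100, growth inhibition (40 = 60% inhibited); 0, no net growth; -100 to 0, cell death (-40 = 40% of starting cells died; -100 = all dead).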 A number with no mark means an inactive call. Activity calls are given as the source filed them. How the source made its calls: active means growth percent below 10; inactive means the rest.

Assays:
Experiment in all cases: NCI-60 one-dose screen, 48 h (100 = growth as untreated, 0 = no growth, -100 = all killed)
Conditions in all cases: 10 µM unless noted
NCI-H23 lung = tested on: NCI-H23 lung
NCI-H226 lung = tested on: NCI-H226 lung
NCI-H322M lung = tested on: NCI-H322M lung
HOP-62 NSCLC = tested on: HOP-62 NSCLC
NCI-H460 lung = tested on: NCI-H460 lung
HOP-92 NSCLC = tested on: HOP-92 NSCLC
NCI-H522 lung = tested on: NCI-H522 lung
A549/ATCC NSCLC = tested on: A549/ATCC NSCLC
786-0 renal = tested on: 786-0 renal
COLO 205 colon = tested on: COLO 205 colon
DU-145 prostate = tested on: DU-145 prostate
K-562 leukemia = tested on: K-562 leukemia
MALME-3M melanoma = tested on: MALME-3M melanoma
MDA-MB-231 breast = tested on: MDA-MB-231 breast
SF-268 CNS = tested on: SF-268 CNS
SF-295 CNS = tested on: SF-295 CNS
SF-539 CNS = tested on: SF-539 CNS
M14 melanoma = tested on: M14 melanoma

Row | SMILES | growth (NCI-H23 lung) | growth (NCI-H226 lung) | growth (NCI-H322M lung) | growth (HOP-62 NSCLC) [%] | growth (NCI-H460 lung) | growth (HOP-92 NSCLC) | growth (NCI-H522 lung) | growth (A549/ATCC NSCLC) | growth (786-0 renal) | growth (COLO 205 colon) | growth (DU-145 prostate) | growth (K-562 leukemia) | growth (MALME-3M melanoma) | growth (MDA-MB-231 breast) | growth (SF-268 CNS) | growth (SF-295 CNS) | growth (SF-539 CNS) | growth (M14 melanoma)
1 | CCN1C(=O)N(CC)C2C1NN=c1s/c(=C\c3cccc(F)c3)c(=O)n12 (stereo unspecified) | 33.9% | 105% | 49.6% | 42.2 | 1.33% (active) | 29.6% | -0.955% (active) | 27% | 12.2% | -5.47% (active) | 5.59% (active) | 8.99% (active) | 48.7% | 25.8% | 58.3% | 9.94% (active) | -9.53% (active) | 47.6%
2 | CCCn1c(=S)sc2c(Cl)nc(C)nc21 | 110% | 91.6% | 93.6% | 104 | 88.5% | 99.3% | 33% | 117% | 106% | 43.5% | 124% | 103% | 104% | 89.1% | 98.5% | 101% | 93.3% | 101%
3 | C/C1=C\CCC2(C)OC2CC2CCC(C)(O)C(CC1)C2(C)C (stereo unspecified) | 99% | 107% | 96.5% | 101 | 106% | -16.4% (active) | 88% | 98% | 98.9% | 109% | 96.1% | 104% | 93.5% | 105% | 103% | 55.5% | 88.1% | 98.7%
4 | COc1ccc(NC(=S)/N=c2\oc3c(OC)cccc3cc2-c2cc3ccccc3[nH]2)cc1 | 70.1% | 58.8% | 80.8% | 37.6 | 69.8% | -9.96% (active) | 86.3% | 85.2% | 65% | 101% | 62.6% | 81.4% | 63.5% | 42.2% | 73% | 84.6% | 26.4% | 93.5%
5 | CCCCCCCCCN1C(=O)/C(=c2\sc3n(c2=O)C2C(NN=3)N(CC)C(=O)N2CC)c2ccccc21 (stereo unspecified) | 10.1% | 89.6% | 77% | 45.1 | 46.1% | 44.5% | 26.8% | 56% | 78.4% | 93.3% | 69.8% | 21.3% | 50.7% | 63.9% | 50.9% | 61% | 8.03% (active) | 90.8%
6 | COc1ccc(/C=c2\sc3n(c2=O)C2C(NN=3)N(C)C(=O)N2C)cc1 (stereo unspecified) | 36.3% | 94.1% | 46.6% | 21 | 9.54% (active) | 54.7% | 10.1% | 33% | 23% | -8.52% (active) | 9.2% (active) | -34.6% (active) | 25% | 42.5% | 71.3% | -7.19% (active) | -16.6% (active) | 15.4%
7 | C/C(=N\NC(=O)CC#N)c1cc2cc(Cl)ccc2o1 | 97.2% | 94.6% | 97.2% | 92.8 | 94.2% | -13.3% (active) | 84.4% | 111% | 105% | 99.7% | 103% | 96.6% | 102% | 93.9% | 102% | 99.7% | 82.9% | 104%
8 | C=CC(=O)N[C@H](/C=C/C(=O)OCC)Cc1ccc(-c2cc(Cl)cc(Cl)c2)cc1 | 76.1% | 68.9% | 92.9% | 88.4 | 98.7% | 73.7% | 51.1% | 76.4% | 96% | 95.8% | 91.1% | 89.4% | 87.6% | 72.9% | 84.7% | 83.1% | 99.9% | 88.7%
9 | COC(=O)c1ccc2nc(-c3cc4ccccc4n3C)n(CCCCOc3cc4c(cc3OC)C(=O)N3CCC[C@H]3C=N4)c2c1 | 7.22% (active) | -31.8% (active) | -38.1% (active) | 15.6 | -25.9% (active) | -28.5% (active) | -28.1% (active) | -11.8% (active) | 8.78% (active) | -39.4% (active) | 22.1% | 44.6% | -80.1% (active) | -14.7% (active) | 1.79% (active) | -26.7% (active) | -13.8% (active) | -12.7% (active)
10 | OCc1c(-c2ccccc2)nc2sccn12 | 81.9% | 106% | 105% | 95.5 | 106% | -8.39% (active) | 105% | 101% | 101% | 110% | 109% | 123% | 109% | 109% | 102% | 112% | 73.7% | 102%
11 | COc1cc(C2C3=C(COC3=O)Nc3c2ccc2c3CCCC2)cc2c1OCO2 (stereo unspecified) | 16.4% | -5.06% (active) | 47% | 21.9 | 3.74% (active) | 127% | -35.1% (active) | 25% | 18.7% | -67.7% (active) | -24.7% (active) | 12.7% | 92.1% | 6.67% (active) | 8.63% (active) | 13.3% | 4.95% (active) | 13.3%
12 | Cc1ccc(S(=O)(=O)N2CCC(C(=O)Nc3ccc(F)cc3F)CC2)cc1 | 95.8% | 87.9% | 112% | 96.2 | 107% | 82.2% | 102% | 91.8% | 89.9% | 99.3% | 97.4% | 91.7% | 104% | 87.1% | 111% | 81.8% | 97.5% | 102%
